# Source: PubChem BioAssay
# Values without a mark were called inactive. For some of these results: Results with a measured potency or affinity are listed apart. Activity calls are given as the source filed them. Unless noted, the rule behind the calls is not given here.
# Key:
# [1] = antimalarial activity against Dd2 strain (AID 2302;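 active = growth inhibition above 50% at the single 2 µM test dose, taken to imply half-maximal potency below 2 µM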;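 note: 0% = DMSO untreated growth and 100% = chloroquine plus artemisinin killed control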); settings: P. falciparum Dd2 in RBCs, LDH growth readout, 72 h; at 2 µM; active compounds read high
# [2] = HepG2 cytotoxicity, primary screen, cytotoxicity control for P. falciparum antimalarial project, cell-based, ATP luminescence (AID 2303;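 active = inhibition above 50%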;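 note: 0% = DMSO wells and 100% = digitonin-killed cells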); settings: HepG2 viability, 24-48 h, at 10 µM, active compounds read high
# [3] = molecular target: L-lactate dehydrogenase (Plasmodium falciparum (isolate CDC / Honduras)) (UniProt Q27743); assay: PfLDH activity inhibition – cell lysate, 3D7 strain, counter-screen for P. falciparum growth inhibition project (AID 2304);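 note: 0% = vehicle and 100% = reference inhibitor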; settings: P. falciparum 3D7 crude extract, LDH APAD/NBT absorbance; at 2 µM; active compounds read high
# [4] = inhibition of 3D7 malaria parasite growth – strain 3D7 (AID 2306);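 note: 0% = DMSO wells and 100% = chloroquine plus artemisinin control wells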; settings: P. falciparum 3D7 erythrocytic growth, LDH absorbance, 72 h; at 2 µM; active compounds read high
# [5] = molecular target: Calcium-dependent protein kinase 1 (Plasmodium falciparum (isolate 3D7)) (UniProt P62344); assay: PfCDPK1 kinase inhibitors, biochemical, TCAMS library (AID 1159585; cut-off not given, nearly all actives have IC50 up to about 0.98 µM;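 note: inhibitors leave more ATP so luminescence rises with inhibition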); settings: recombinant PfCDPK1, Kinase-Glo ATP depletion luminescence
# [6] = molecular target: Plasmodium falciparum protein kinase 6 (PK6, PF3D7_1337100) (UniProt Q8IDW1); assay: PfPK6 kinase inhibitors, biochemical, TCAMS library (AID 1159586); settings: recombinant PfPK6, Kinase-Glo ATP depletion luminescence
# [7] = molecular target: Protein kinase 7 (PK7), Plasmodium falciparum 3D7 (PF3D7_0213400) (UniProt Q7YTF7); assay: inhibition of Plasmodium PK7 catalytic activity – biochemical, TCAMS antimalarial set, Kinase-Glo luminescence (AID 1159587); settings: recombinant PfPK7, Kinase-Glo ATP depletion luminescence
# [8] = molecular target: Calcium-dependent protein kinase 4 (Plasmodium falciparum (isolate 3D7)) (UniProt Q8IBS5); assay: PfCDPK4 kinase inhibitors, biochemical, TCAMS library (AID 1159588; cut-off not given, nearly all actives have IC50 up to about 0.91 µM); settings: recombinant PfCDPK4, Kinase-Glo ATP depletion luminescence
# Calcium-dependent protein kinase 4 (Plasmodium falciparum (isolate 3D7)), sequence (Q8IBS5 whole entry, looked up): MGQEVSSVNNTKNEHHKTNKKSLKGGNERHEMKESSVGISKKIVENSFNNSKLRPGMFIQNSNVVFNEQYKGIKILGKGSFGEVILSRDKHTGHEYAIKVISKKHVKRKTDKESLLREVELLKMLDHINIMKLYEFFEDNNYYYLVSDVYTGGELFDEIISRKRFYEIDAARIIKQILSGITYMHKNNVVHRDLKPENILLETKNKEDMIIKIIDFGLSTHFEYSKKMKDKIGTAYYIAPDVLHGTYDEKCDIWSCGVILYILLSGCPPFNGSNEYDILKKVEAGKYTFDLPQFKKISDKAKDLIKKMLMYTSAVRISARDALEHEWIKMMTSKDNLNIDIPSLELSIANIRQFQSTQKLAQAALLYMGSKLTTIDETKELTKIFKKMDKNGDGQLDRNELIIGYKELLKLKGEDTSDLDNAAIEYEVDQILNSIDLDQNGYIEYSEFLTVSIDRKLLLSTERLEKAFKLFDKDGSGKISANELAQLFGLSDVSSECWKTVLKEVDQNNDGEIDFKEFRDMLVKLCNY
# L-lactate dehydrogenase (Plasmodium falciparum (isolate CDC / Honduras)), sequence (Q27743 whole entry, looked up): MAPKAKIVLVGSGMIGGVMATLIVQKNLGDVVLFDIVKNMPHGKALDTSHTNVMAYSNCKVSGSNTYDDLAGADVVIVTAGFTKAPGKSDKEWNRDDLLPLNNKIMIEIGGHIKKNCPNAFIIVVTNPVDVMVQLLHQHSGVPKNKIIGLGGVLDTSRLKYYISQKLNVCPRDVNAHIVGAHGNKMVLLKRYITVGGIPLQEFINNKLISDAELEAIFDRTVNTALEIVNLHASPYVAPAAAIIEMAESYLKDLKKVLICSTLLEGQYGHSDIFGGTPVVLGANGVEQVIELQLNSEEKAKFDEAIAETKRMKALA
# Calcium-dependent protein kinase 1 (Plasmodium falciparum (isolate 3D7)), sequence (P62344 whole entry, looked up): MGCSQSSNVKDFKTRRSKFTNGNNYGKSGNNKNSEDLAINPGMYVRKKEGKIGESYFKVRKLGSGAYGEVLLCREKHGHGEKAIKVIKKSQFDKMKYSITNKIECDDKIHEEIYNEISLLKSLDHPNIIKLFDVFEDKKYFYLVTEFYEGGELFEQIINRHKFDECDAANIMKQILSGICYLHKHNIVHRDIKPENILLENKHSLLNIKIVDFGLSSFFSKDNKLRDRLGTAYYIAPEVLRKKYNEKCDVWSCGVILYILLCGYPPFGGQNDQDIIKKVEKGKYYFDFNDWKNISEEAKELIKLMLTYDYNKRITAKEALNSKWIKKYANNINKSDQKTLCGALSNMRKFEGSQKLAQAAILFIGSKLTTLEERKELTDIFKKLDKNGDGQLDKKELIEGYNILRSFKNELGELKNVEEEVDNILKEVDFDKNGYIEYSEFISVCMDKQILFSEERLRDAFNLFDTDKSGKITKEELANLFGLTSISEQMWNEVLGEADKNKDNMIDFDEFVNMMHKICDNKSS
# Plasmodium falciparum protein kinase 6 (PK6, PF3D7_1337100), sequence (Q8IDW1 1-305): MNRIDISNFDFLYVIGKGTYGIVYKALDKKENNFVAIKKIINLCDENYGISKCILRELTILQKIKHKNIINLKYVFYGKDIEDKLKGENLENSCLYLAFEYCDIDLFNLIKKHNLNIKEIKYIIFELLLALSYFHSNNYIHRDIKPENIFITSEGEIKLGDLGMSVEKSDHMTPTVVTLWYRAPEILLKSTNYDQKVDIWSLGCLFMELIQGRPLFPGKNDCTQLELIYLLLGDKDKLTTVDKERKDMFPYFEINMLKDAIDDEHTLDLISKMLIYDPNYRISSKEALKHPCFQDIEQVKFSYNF
# Protein kinase 7 (PK7), Plasmodium falciparum 3D7 (PF3D7_0213400), sequence (Q7YTF7 1-343): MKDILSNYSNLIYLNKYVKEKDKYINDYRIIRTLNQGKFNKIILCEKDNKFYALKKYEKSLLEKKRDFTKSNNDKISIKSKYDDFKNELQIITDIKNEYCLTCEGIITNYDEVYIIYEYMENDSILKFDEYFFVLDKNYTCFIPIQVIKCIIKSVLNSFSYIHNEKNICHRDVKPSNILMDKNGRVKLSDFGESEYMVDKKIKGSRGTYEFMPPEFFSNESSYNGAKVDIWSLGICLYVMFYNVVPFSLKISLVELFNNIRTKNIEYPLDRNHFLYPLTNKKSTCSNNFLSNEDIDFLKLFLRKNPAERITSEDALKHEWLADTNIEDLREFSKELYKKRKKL
Structure (SMILES),growth inhibition [1],inhibition [2],inhibition [3] [%],growth inhibition [4],outcome [5],outcome [6],outcome [7],outcome [8]
O=S(=O)(NCCN1CCCC1)c1ccc(-c2ccccc2CNC2Cc3ccccc3C2)cc1,67% (active),19%,-9,95% (active),inactive,inactive,inactive,inactive
COc1ccc(CCNCCCCCCNCCc2ccccc2Cl)cc1OC,3%,13%,-1,96% (active),inactive,inactive,inactive,inactive
CNC(=O)Cc1ccc(C(=O)Nc2cccc(-c3csc(-c4nc5ccccc5[nH]4)c3)c2)cc1,69% (active),36%,4,95% (active),inactive,inactive,inactive,inactive
N#Cc1cccc(NC(=O)C2=C(CCc3ccc4c(c3)OCO4)NC(=O)NC2c2cccc(C#N)c2)c1 (stereo not drawn),47%,3%,-1,96% (active),inactive,inactive,inactive,inactive
CN(C)CCNCc1nc(-c2ccc3c(Nc4ccc(Cl)cc4F)ccnc3c2)cs1,100% (active),-2%,-9,101% (active),inactive,inactive,inactive,inactive
Cc1cc(NC(=O)Nc2ccc3nc(C)oc3c2)c2cc(Cl)ccc2n1,57% (active),-10%,-2,100% (active),inactive,inactive,inactive,inactive
Cc1c(Cc2ccccc2Br)cnc2nc(N)nc(N)c12,97% (active),67% (active),0,88% (active),inactive,inactive,inactive,inactive
CN1CCCN(Cc2ccc(-c3cccc(NC(=O)c4ccc(C#N)cc4)c3)cc2)CC1,26%,29%,-5,100% (active),inactive,inactive,inactive,inactive
O=C1CSc2ccc(CNC3CCN(CCc4c(Cl)cnc5ccc(Cl)cc45)CC3)nc2N1,92% (active),25%,2,101% (active),inactive,inactive,inactive,inactive
COc1ccc2cc(-c3nc(-c4c(Cl)cccc4Cl)[nH]c3-c3ccnc(NCCCN4CCN(C)CC4)c3)ccc2c1,80% (active),10%,-5,98% (active),inactive,inactive,inactive,inactive
N=c1c2c(n(Cc3cccc(Cl)c3)c3c1CCC3)CCCC2,86% (active),-5%,-1,97% (active),inactive,inactive,inactive,inactive
Fc1ccc2nc(-c3ccc(-c4ccc(CN5CCCCC5)cc4)s3)[nH]c2c1,100% (active),42%,-2,92% (active),inactive,inactive,inactive,inactive
Clc1cc(Nc2ncnc3sc(C#C[C@H]4CCCN4)cc23)ccc1OCc1cccnc1Cl,93% (active),9%,-3,101% (active),inactive,inactive,inactive,inactive
CC1(C)N=C(N)N=C(N)N1OCCSCCON1C(N)=NC(N)=NC1(C)C,81% (active),34%,-4,95% (active),inactive,inactive,inactive,inactive
O=S(=O)(NCCN1CCCC1)c1ccc(-c2cccc(CNC3Cc4ccccc4C3)c2)cc1,57% (active),55% (active),-6,99% (active),inactive,inactive,inactive,inactive
CCOC(=O)c1cnc2c(C(F)(F)F)cccc2c1Nc1ccc(O)cc1,67% (active),-7%,2,96% (active),inactive,inactive,inactive,inactive
Cc1c(F)cc(C(=O)NC2CC2)cc1-c1ccc2c(cnn2S(=O)(=O)c2ccc(C#N)cc2)c1,92% (active),17%,0,97% (active),inactive,inactive,inactive,inactive
COc1cc(F)c2nccc([C@@H](O)CN3CCC(NCc4cc5c(cc4F)OCCO5)CC3)c2c1,45%,23%,-1,99% (active),inactive,inactive,inactive,inactive
O=C(C(=O)c1ccc(Nc2ccnc3cc(-c4ccccn4)ccc23)cc1)c1ccccc1,34%,22%,-4,93% (active),inactive,inactive,inactive,inactive
CCCN(CC)CCOC(=O)c1ccccc1,1%,2%,-4,99% (active),inactive,inactive,inactive,inactive
COc1ccc(NC(=O)[C@H](CC(C)C)Nc2cc(C)nc(NCCOc3ccccc3)n2)cc1,65% (active),-1%,4,100% (active),inactive,inactive,inactive,inactive

Structure (SMILES),growth inhibition [1],inhibition [2],inhibition [3] [%],growth inhibition [4],outcome [5],outcome [6],outcome [7],outcome [8]
CC(C)CNC(=O)c1ccnc(-c2ccc(CNC3Cc4ccccc4C3)cc2)c1,29%,25%,-5,99% (active),inactive,inactive,inactive,inactive
OCCOCn1cnc2cnc(N[C@H]3OC[C@H](O)[C@@H](O)[C@@H]3O)nc21,-2%,42%,0,82% (active),inactive,inactive,inactive,inactive
CC(C)CSc1cc(C(=O)Nc2cc(Cl)ccc2O)ccn1,34%,36%,-2,100% (active),inactive,inactive,inactive,inactive
COc1cc(OC)nc(C(Sc2ccc(NC(=O)c3cccs3)cc2)c2ccccc2)n1 (stereo not drawn),96% (active),7%,-1,97% (active),inactive,inactive,inactive,inactive
CN(c1ccc2c(c1)nc(Nc1ccc(Cl)cc1)n2C)c1ccnc(Nc2ccc(CS(C)(=O)=O)cc2)n1,52% (active),91% (active),-7,97% (active),inactive,inactive,inactive,inactive
O=C(/C=C/c1ccc(Cl)c(Cl)c1)NC1CCN(CCNC(=O)c2cccc(Cl)c2)CC1,45%,22%,0,103% (active),inactive,inactive,inactive,inactive
Oc1cccc(-c2nc3ccc(C4=N[C@@H]5CCCC[C@H]5N4)cc3[nH]2)c1,99% (active),3%,2,94% (active),inactive,inactive,inactive,inactive
CCOC(=O)c1[nH]c(-c2cccnc2)nc1NC(=S)NCc1ccccc1,100% (active),10%,1,101% (active),inactive,inactive,inactive,inactive
NC(=NCc1ccc(Cl)c(Cl)c1)NC(=NCCCCCCN=C(NC(N)=NCc1ccc(Cl)c(Cl)c1)N1CCCCC1)N1CCCCC1,99% (active),6%,-5,100% (active),inactive,inactive,inactive,inactive
COc1ccc(NC(=O)Nc2ccc(-c3cccc(-c4nc5c(C)cccc5[nH]4)c3)cc2)cc1,75% (active),33%,4,101% (active),inactive,inactive,inactive,inactive
Cc1[nH]nc2cc(F)c(-c3cc(OC[C@@H](N)Cc4ccccc4)cnc3-c3ccoc3)cc12,15%,22%,6,95% (active),inactive,inactive,inactive,inactive
COc1ccc2nccc([C@@H](O)CN3CCC(NCc4cc5oc(=O)[nH]c5cc4F)CC3)c2c1,4%,-9%,-2,99% (active),inactive,inactive,inactive,inactive
COc1ccc2c(c1)CC1CN(CCCCNC(=O)c3ccc(NC(=O)c4cc(Cl)cc(Cl)c4)cc3)CCN1C2 (stereo not drawn),57% (active),7%,1,101% (active),inactive,inactive,inactive,inactive
COc1ccc2nccc(C(=O)NC3CCC(CCN4CCc5cc(C#N)ccc5C4)CC3)c2c1 (stereo not drawn),1%,12%,1,97% (active),inactive,inactive,inactive,inactive
O=C(Nc1ccc2c(c1)CCN2C1CCN(Cc2cc(F)cc(F)c2F)C1)c1ccco1 (stereo not drawn),95% (active),-2%,1,96% (active),inactive,inactive,inactive,inactive
COC(=O)c1cccc(CNCc2cccc(-c3ccc(-c4nc5ccc(C(F)(F)F)cc5[nH]4)cc3)c2)c1,83% (active),13%,3,102% (active),inactive,inactive,inactive,inactive
Fc1ccc(-c2cncc(Nc3ccncc3)n2)cc1,11%,8%,-1,88% (active),inactive,inactive,inactive,inactive
Clc1cc2c(Nc3ccc(Oc4ccccc4)cc3)ccnc2cc1-c1ccc(CNCCN2CCOCC2)o1,89% (active),-2%,-4,100% (active),inactive,inactive,inactive,inactive
c1cc(CN2CCCCC2)cc(-c2ccc(-c3nc4ccccc4[nH]3)cc2)c1,88% (active),9%,-2,101% (active),inactive,inactive,inactive,inactive
Cc1cc(OCCCn2ccnc2)ccc1-c1csc(NC(N)=NCc2ccccc2)n1,42%,26%,2,92% (active),inactive,inactive,inactive,inactive
